High-throughput results (PubChem BioAssay)
This excerpt belongs to a sample that is enriched for hits.
IDE exosite FP: exo-site inhibitors of human insulin-degrading enzyme; P14735; purified IDE, FL-6b probe fluorescence polarization; active compounds read low; z-score at 20 µM; hit rate 6.3% among 17,000; AID 1259349;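 active = z-score of -3 or lower, meaning strong loss of probe binding signal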;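 note: His-tagged human IDE residues 42-1019 made in E. coli with 30 nM FL-6b probe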
Target sequence (P14735 42-1019 limits assumed): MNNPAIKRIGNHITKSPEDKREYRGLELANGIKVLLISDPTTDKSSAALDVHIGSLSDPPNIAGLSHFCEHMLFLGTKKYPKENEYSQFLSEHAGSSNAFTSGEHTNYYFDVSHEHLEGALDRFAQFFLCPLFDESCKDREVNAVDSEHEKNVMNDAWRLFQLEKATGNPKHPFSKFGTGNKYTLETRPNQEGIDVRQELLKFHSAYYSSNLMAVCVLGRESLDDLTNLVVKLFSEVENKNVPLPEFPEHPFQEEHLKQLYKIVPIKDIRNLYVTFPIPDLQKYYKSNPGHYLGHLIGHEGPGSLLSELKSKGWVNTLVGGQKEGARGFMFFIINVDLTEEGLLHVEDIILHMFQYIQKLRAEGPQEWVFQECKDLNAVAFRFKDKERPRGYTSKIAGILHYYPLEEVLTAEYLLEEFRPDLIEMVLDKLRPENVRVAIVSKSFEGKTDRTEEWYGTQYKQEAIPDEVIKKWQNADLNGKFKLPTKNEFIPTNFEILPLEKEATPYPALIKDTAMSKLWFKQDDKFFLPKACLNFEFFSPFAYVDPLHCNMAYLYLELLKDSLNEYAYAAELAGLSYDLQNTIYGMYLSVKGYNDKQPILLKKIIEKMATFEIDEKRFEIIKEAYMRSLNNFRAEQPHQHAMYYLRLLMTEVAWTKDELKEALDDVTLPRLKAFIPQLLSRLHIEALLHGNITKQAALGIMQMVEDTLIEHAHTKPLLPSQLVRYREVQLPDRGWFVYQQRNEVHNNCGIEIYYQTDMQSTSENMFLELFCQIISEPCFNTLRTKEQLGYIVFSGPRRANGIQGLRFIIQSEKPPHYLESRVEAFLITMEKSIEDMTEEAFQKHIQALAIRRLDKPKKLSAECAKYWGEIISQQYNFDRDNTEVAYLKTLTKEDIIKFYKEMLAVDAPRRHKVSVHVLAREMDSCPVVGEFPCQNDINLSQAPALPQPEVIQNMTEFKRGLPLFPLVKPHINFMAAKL
A number is an active result; i = inactive; ! = not confirmed by another sample.

SMILES	IDE exosite FP
COc1ccccc1-c1ccccc1[C@H]1[C@H](C#N)N(C(=O)C2CCC2)[C@H]1CO	i
COc1cccc(S(=O)(=O)N2C[C@@H]3N[C@H](C2)C3c2ccc(-c3ccccc3OC)cc2)c1 (stereo not given in full)	i
O=C(c1cccc(F)c1)N1CCCCN2[C@H](CO)[C@H](c3ccc(-c4cccnc4)cc3)[C@H]2C1	i
CCCNC(=O)N1[C@@H]2c3cccc(=O)n3C[C@H]1[C@H](CO)[C@H]2C(=O)N1CCC(Cc2ccccc2)CC1	i
OC[C@@H]1[C@H](c2ccc(C#CC3CCCC3)cc2)[C@H]2CN(CCC(F)(F)F)CCCCN12	i
Cc1ccc(-c2ccc([C@@H]3[C@@H](CO)N4C(=O)CN(C(=O)NC(C)C)C[C@H]34)cc2)cc1	i
CS(=O)(=O)N1CC(=O)N2[C@H](C1)[C@@H](c1ccc(C#CCc3ccccc3)cc1)[C@@H]2CO	-3.25
COc1cccc(CN2C[C@@H]3N[C@H](C2)C3c2ccc(-c3ccccc3F)cc2)c1 (stereo not given in full)	-5.1!
COc1cccc(-c2ccc([C@H]3[C@H](CO)N4C(=O)CN(C(=O)c5cccnc5)C[C@@H]34)cc2)c1	i
CCCNC(=O)N1CC(=O)N2[C@H](C1)[C@@H](c1ccc(C#Cc3ccc(F)cc3)cc1)[C@@H]2CO	i
COCC(=O)N1CC2(C1)CN(Cc1cccc(F)c1)[C@H](CO)c1c2c2ccc(OC)cc2n1C	i
C/C=C/c1ccc([C@H]2[C@@H](CO)N[C@@H]2CNC(=O)Cc2ccccc2)cc1	i
CCC(=O)N1CCCCN2[C@H](CO)[C@@H](c3ccc(C#Cc4ccccc4F)cc3)[C@@H]2C1	-5.78
COCC(=O)N1[C@H](C#N)[C@@H](c2ccc(C#Cc3ccccc3F)cc2)[C@H]1CO	-3.9
CCS(=O)(=O)N1CCC2(CC1)CN(C(=O)c1cccc(F)c1)[C@@H](CO)c1c2c2ccc(OC)cc2n1C	i
CCCC#Cc1ccc([C@@H]2[C@H](CO)N3C(=O)CN(C(=O)Nc4ccccc4)C[C@@H]23)cc1	i
O=C(Nc1cccc(F)c1)N1CC(=O)N2[C@H](CO)[C@@H](c3ccc(C#Cc4cccnc4)cc3)[C@H]2C1	i
COc1ccc(S(=O)(=O)Nc2ccc3c(c2)C(=O)N([C@@H](C)CO)C[C@H](C)[C@@H](CN(C)C(=O)Nc2c(C)noc2C)OCCCC[C@H](C)O3)cc1	i
CC(C)(O)C#Cc1ccc([C@H]2[C@@H](CO)N3CCCCN(C(=O)c4cccnc4)C[C@H]23)cc1	i
Cc1ccccc1-c1ccc([C@H]2[C@H]3CN(C(=O)Nc4ccc(F)cc4)CC(=O)N3[C@H]2CO)cc1	-7
O=S(=O)(c1ccccc1F)N1CCCCN2[C@H](C1)[C@@H](c1ccc(-c3cncnc3)cc1)[C@@H]2CO	i
CCC(=O)N1[C@H](CO)[C@H](c2ccc(C3=CCCCC3)cc2)[C@H]1CNC1CCCC1	i
CC1C=NC(S(=O)(=O)N2CC[C@@H]3[C@H](CO)N(C)c4ccc(C#Cc5cccnc5)cc4[C@@H]32)=N1 (stereo not given in full)	i
Cc1ccccc1-c1ccc([C@H]2[C@H](CO)N3CCCCN(CC4CC4)C[C@@H]23)cc1	i
O=C(Nc1ccccc1)N1CCCCN2[C@H](CO)[C@H](c3ccc(C#Cc4ccccc4)cc3)[C@@H]2C1	-3.4
O=C(c1ccccn1)N1CC(=O)N2[C@H](C1)[C@@H](c1ccc(C#Cc3ccccc3)cc1)[C@@H]2CO	i
